# KB-3-1 cytotox – KB-3-1 parental cell cytotoxicity; KB-3-1 viability, CellTiter-Glo ATP luminescence, 72 h; Potency, µM (titrated, usually from 46.1 µM), hits mostly cytotoxic; 400,000 tested, 1.4% active; further: on the % scale 0 is the no-effect control and ±100 the full control effect; nearly all actives have a fitted effect of over 60% in size
#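 KB-3-1 parental drug-naive adenocarcinoma cells in DMEM/10% FBS, incubated 72 h at 37 C with pin-transferred compounds across a concentration series. Viability by CellTiter-Glo luminescence; concentration-response curves fitted after normalization.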
# ATXN2 expr inh – ATXN2 expression inhibition. HEK-293 ATXN2-luciferase reporter, luminescence, 24 h. Potency, µM (titrated, usually from 57 µM), inactives show top-dose activity change, negative = inhibition, usual class: inhibitors. 360,000 tested, 0.72% active; further: on the % scale 0 is the no-effect control and ±100 the full control effect; nearly all actives have a fitted effect of over 55% in size
#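 ATXN2-luciferase reporter cells (luciferase flanked by upstream and downstream ATXN2 gene portions) were treated 24 h at 37 °C with compounds at up to 57 uM. SteadyGlo luminescence gave expression; GF-AFC fluorescence gave viability.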
# HT1080-NT tox – kills 2HG-producing HT-1080-NT fibrosarcoma cells. HT-1080-NT fibrosarcoma viability, CellTiter-Glo ATP luminescence, 48 h. Potency, µM (titrated, usually from 46.1 µM), for inactives: at the top dose activity, negative = less viability, actives largely listed as cytotoxic. 360,000 tested, 1.6% active. AID 686970;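 further: NT is the 2HG producing partner of a matched IDH1 knockdown line; 0% = DMSO-treated cells and -100% = media-only wells without cells; nearly all actives have a fitted effect of over 55% in size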
#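 Viability by CellTiter-Glo luminescence after 48 h compound exposure at 37C of HT-1080-NT cells (750/well, RPMI, 5% FBS). % activity scaled between DMSO wells and medium-only wells, then curve-fitted and categorized by curve class.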
# HT1080 IDH1KD tx – kills HT-1080 cells with IDH1 knockdown. 360,000 tested, 2% active. AID 686971. Potency, µM (titrated, usually from 46.1 µM), for inactives: at the top dose activity, negative = toxicity, actives largely listed as cytotoxic. HT-1080 IDH1 knockdown viability, ATP luminescence, 48 h;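 further: 0% = DMSO wells and -100% = cell-free medium wells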
#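 Luminescent ATP read-out (CellTiter-Glo, 10 min at room temperature) after 48 h compound exposure at 37 °C gave viability of IDH1-knockdown HT-1080 cells. Activity was normalised to DMSO and cell-free wells, then fitted as concentration-response curves.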
# KB-V1 cytotox – KB-V1 MDR subline cytotoxicity; KB-V1 MDR cells viability, CellTiter-Glo, 72 h; Potency, µM (top dose mostly 46.1 µM), most hits filed as cytotoxic; 400,000 tested, 3.4% active; AID 1347076; further: on the % scale 0 is the no-effect control and ±100 the full control effect; nearly all actives have a fitted effect of over 60% in size
#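 Luminescent ATP read-out (CellTiter-Glo, 10 min) measures survival of drug-selected KB-V1 MDR cells after 72 h, 37 degrees C compound exposure. Medium: phenol-red-free DMEM, 10% FBS. Values from fitted concentration-response curves.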
# ATXN viability – viability counter-screen for ATXN expression inhibitors; S2 cells (HEK-293 line with an ATXN2-luciferase reporter) viability, CellTiter-Fluor protease fluorescence, 24 h; Potency, µM (highest dose often 56.7 µM), most hits filed as cytotoxic; 400,000 tested, 0.49% active; AID 651635; further: nearly all actives have a fitted effect of over 40% in size
# * = called active by the depositor; i = inactive; ? = inconclusive; . = not tested or not shown; ! = not confirmed by another sample; [ ] = dose if it differs, or a comment. Most compounds without a hit are left out; they make up all but 6.2% or so of the library. The call rests on the fitted dose curve; in most records, active means well fitted curve in the direction sought with a large enough effect; inconclusive means small, poorly fitted or top-dose-only effect, or another doubt; inactive means no such curve, though single readings can be large; an effect the other way counts as inactive or inconclusive. Potency means the concentration at half of the fitted maximal effect.
SMILES,KB-3-1 cytotox,ATXN2 expr inh,HT1080-NT tox,HT1080 IDH1KD tx,KB-V1 cytotox,ATXN viability
COc1ccc(OC)c(-c2csc(NC(=O)Cn3[nH]c(=O)c4ccccc4c3=O)n2)c1,i,-38.2%,?,20.6µM*,i,?
COc1ccc(OC)c(N(CCN2C(=O)c3ccccc3C2=O)C(=O)CCl)c1,?,.,?,16.4µM*,?,1.58µM*
Cc1ccc(/C=C2/Sc3ccccc3N(CC(=O)NCCCOC(C)C)C2=O)cc1,i,-9.3%,15.1%,17.1%,23.1µM*,i
Cc1cccc(C)c1Nc1c(-c2ccccn2)nc2ccccn12,i,.,?,?,?,10µM*
CCn1cc(C(=O)NCCc2ccc(C)cc2)c(=O)c2cc(S(=O)(=O)N3CCC(C)CC3)ccc21,i,3.1%,.,.,i,i
CCOC(=O)c1cc(-c2ccc(C)cc2)n(CCC(=O)Nc2cc(Cl)ccc2C)c1C,i,7.9%,.,.,i,i
COc1cccc(Cn2c(=O)n(-c3cccc(Cl)c3)c(=O)c3c4c(sc32)CN(C(C)=O)CC4)c1,i,?,.,.,?,i
CCCCN1CC(O)=C(c2nc(-c3ccc(Cl)cc3)cs2)C1=N,i,?,-0.5%,5.1%,i,?
Cc1ccc(S(=O)(=O)NCCc2nnc3ccc(SCC(=O)Nc4ccc(F)cc4F)nn23)cc1,i,.,.,.,i,.
CCC(C)Nc1nc(N)c([N+](=O)[O-])c(Nc2ccccc2OC)n1 (centres undefined),i,-17.1%,?,20.6µM*,?,?
CC(C)(C)S(=O)N1Cc2cc(C(=O)NCc3ccc(Oc4ccccc4)cc3)nc(-c3cccc(-c4cc5ccccc5o4)c3)c2[C@@H]1CCO (some centres undefined),?,?,23.1µM*,?,?,.
CCCNC(=O)c1cc2c(c(-c3cccc(-c4ccccc4F)c3)n1)[C@@H](CCO)N(C(=O)CC1CC1)C2,?,?,?,?,23.1µM*,?
Cc1ccc(-n2c3c(c(O)c(-c4ccccc4)c2=O)C(=O)CC(C)(C)C3)cc1,i,2.7%,0.5%,5.5%,11.6µM*,?
O=C(CSCCc1ccccn1)Nc1ccc(Br)cn1,i,?,4.6%,6.1%,20.6µM*,i
S=C(N/N=C/c1ccccc1Cl)Nc1ccccc1,i,3.3%,14.1µM*,3.98µM*,i,i
Cn1cnc([N+](=O)[O-])c1Sc1nc(N)nc2c1ncn2C1OC(CO)C(O)C1O (centres undefined),?,-33.2%,1.3µM*,1.3µM*,1.16µM*,?
CC(C)NCC(O)COc1cccc2ccccc12 (centres undefined),i,4.5%,.,.,i,i
COc1ccc(CN2CCOc3ccc(CN4CCC(O)CC4)cc3C2)c(OC)c1OC,.,.,.,.,.,i
CCOc1cc(-c2nc3n(c(=O)c2C#N)CCS3)ccc1O,?,-3.3%,9.3%,15.5%,i,i
O=c1[nH]c(=O)n(CCCc2ccccc2)cc1-c1ccccc1,i,3.5%,7.6%,24.2%,13µM*,i
CC(C)Cc1nc2cc(NS(=O)(=O)N(C)C)cc(C(=O)N3CC4(C)CC3CC(C)(C)C4)c2n1C (centres undefined),.,.,.,.,.,i
CC(NCc1ccc(F)cc1)C(=O)Nc1cc(S(=O)(=O)N2CCCCC2)ccc1Cl (centres undefined),?,-8.1%,0.0%,-14.0%,16.4µM*,i
O=C(c1ccc(COc2ccc3ccccc3c2)o1)N1N=C(C(F)F)CC1(O)C(F)F (centres undefined),i,-25.9%,?,?,?,i
CCOc1ccc(CCNC(=O)Cn2nc(CC)n3c(cc4ccccc43)c2=O)cc1,i,.,.,.,i,.
CCCOC(=O)C(=O)NNc1ccccc1,?,-13.0%[11.3 µM],3.66µM*,5.17µM*,i,i
SMILES,KB-3-1 cytotox,ATXN2 expr inh,HT1080-NT tox,HT1080 IDH1KD tx,KB-V1 cytotox,ATXN viability
C/C(=N\NC(=O)c1cc(C)nc2ccccc12)c1ccccn1,i,?,?,?,i,?
O=C(COc1ccccc1C(=O)Nc1ccccc1)Nc1ccccc1F,i,.,.,.,i,.
CCOC(=O)C1(Nc2nccs2)Sc2ccccc2NC1=O (centres undefined),5.8µM*,-19.4%,10.3µM*,8.2µM*,?,?
CC(C)(C)OC(=O)N/N=C/c1cc(N=Nc2ccccc2)ccc1O,?,-28.6%,-3.7%,?,i,?
COc1ccc(CN2CCOc3ccc(C(O)c4cccnc4)cc3C2)c(F)c1 (centres undefined),.,.,.,.,.,i
Cn1cnc2c1c(=O)[nH]c(=O)n2C,.,30.6µM*!,.,.,.,i
COc1ccc(NC2CCCN(C(=O)COc3ccc(Cl)cc3C)C2)cc1OC (centres undefined),i,-11.2%,-4.3%,-2.3%,7.31µM*,i
Cc1ccc(Cl)cc1N1CCN(S(=O)(=O)c2c(C)[nH]c(C)c2C(=O)N2CCCC2)CC1,i,-20.3%,-5.9%,-18.0%,i,i
CC(C)N(c1ccccc1)c1ccc(NC(=O)CCl)cc1,i,?,?,?,?,26.7µM*
O=[N+]([O-])c1cccc(C2NCC(c3ccccc3Cl)c3c2[nH]c2ccccc32)c1 (centres undefined),i,-14.8%,?,25.9µM*,16.4µM*,?
Cn1c(NCCc2ccncc2)nc2cc(-c3cccc(C(F)(F)F)c3)sc2c1=O,i,16.6%,1.6%,-18.9%,i,i
COC(=O)c1cc(-c2ccc(C)cc2)c2c(=O)n(C)c(=O)n(C)c2n1,i,4.7%,.,.,i,i
CCOC(=O)c1sc(NC(=O)c2ccncc2)c(C#N)c1C,4.11µM*,-0.9%,?,-0.6%,2.59µM*,?
Cc1oc(-c2ccccc2F)nc1CN1CCC(C(=O)NCCc2ccccc2)CC1,i,-18.7%,.,.,i,i
COc1ccc(NC(=O)Cn2nnc(C(=O)NCc3cccs3)c2N)cc1OC,i,-8.3%,-22.6%,?,i,i
COc1ccc(O)c(CN2CCC3(CCC(CNC(=O)C4CCCO4)O3)CC2)c1 (centres undefined),.,.,.,.,.,i
CCc1ccc(NC(=O)C(=O)NCC(c2cccnc2)N2CCOCC2)cc1 (centres undefined),i,-8.4%,.,.,i,i
O=C1c2ccccc2C2=Nc3ccccc3SC(c3ccc(Cl)cc3)C12 (centres undefined),i,-0.8%,?,?,i,?
O=C(CSc1nc2ccc(Nc3nc(N4CCOCC4)nc(N4CCOCC4)n3)cc2s1)Nc1ccccc1F,13µM*,?,6.6%,3.6%,2.59µM*,?
COc1ccccc1NC(=S)N1CCC(c2nc3cc(C)c(C)cc3[nH]2)CC1,i,5.3%,3.5%,-7.3%,i,i

# Screening data deposited in PubChem by National Center for Advancing Translational Sciences (NCATS).
